# PubChem BioAssay AID1159580 (chemical genetic matrix, 2015)
# The campaign covered roughly 5,500 compounds. About 2,000 (36%) were called active. Another 18% or so got no clear call; they are omitted. The list shows a part of the results. Unmarked numbers belong to inactive results. Cut-off read from the data, not from the text of the source: active = normalized growth mostly below about 0.91 (no sharp cut-off); inconclusive = no clear call, values can overlap the other calls; inactive = mostly above about 0.92.
# Experiment: chemical genetic growth profiling, strain panel (AID 1159580);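 note: tested at 20 µM; growth read once vehicle control cultures reached saturation at 30 °C; 1 = growth at the plate median or of vehicle wells; lower values mean less growth of the strain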
# Details: growth OD
smiles,measurement,setting,value
O=C(/C=C/c1ccccc1)c1ccc(O)cc1,normalized growth,"S. cerevisiae deletion strains, locus YJR075W, strain HOC1, active compounds read low",0.681 (active)
same,normalized growth,"S. cerevisiae deletion strains, locus YKL009W, strain mrt4, active compounds read low",0.829 (active)
same,normalized growth,"S. cerevisiae deletion strains, locus YKL068W, active compounds read low",0.912 (active)
same,normalized growth,"S. cerevisiae deletion strains, locus YKL085W, strain MDH1 (second series), active compounds read low",0.923 (active)
same,normalized growth,"S. cerevisiae deletion strains, locus YKL085W, strain MDH1, active compounds read low",0.923 (active)
same,normalized growth,"S. cerevisiae deletion strains, locus YKL160W, strain elf1, active compounds read low",0.144 (active)
same,normalized growth,"S. cerevisiae deletion strains, locus YKR001C, strain vps1, active compounds read low",0.299 (active)
same,normalized growth,"S. cerevisiae deletion strains, locus YKR026C, strain gcn3, active compounds read low",0.292 (active)
same,normalized growth,"S. cerevisiae deletion strains, locus YKR091W, strain srl3, active compounds read low",0.509 (active)
same,normalized growth,"S. cerevisiae deletion strains, locus YLL001W, strain dnm1, active compounds read low",0.366 (active)
same,normalized growth,"S. cerevisiae deletion strains, locus YLL026W, active compounds read low",0.173 (active)
same,normalized growth,"S. cerevisiae deletion strains, locus YLL041C, strain sdh2, active compounds read low",0.218 (active)
same,normalized growth,"S. cerevisiae deletion strains, locus YLR027C, strain aat2, active compounds read low",0.0836 (active)
same,normalized growth,"S. cerevisiae deletion strains, locus YLR039C, strain RIC1, active compounds read low",0.202 (active)
same,normalized growth,"S. cerevisiae deletion strains, locus YLR058C, strain SHM2, active compounds read low",0.765 (active)
same,normalized growth,"S. cerevisiae deletion strains, locus YLR102C, strain apc9, active compounds read low",0.922 (active)
same,normalized growth,"S. cerevisiae deletion strains, locus YLR113W, strain HOG1, active compounds read low",0.964
same,normalized growth,"S. cerevisiae deletion strains, locus YLR221C, strain rsa3, active compounds read low",0.0804 (active)
same,normalized growth,"S. cerevisiae deletion strains, locus YLR258W, strain gsy2, active compounds read low",0.237 (active)
same,normalized growth,"S. cerevisiae deletion strains, locus YLR262C, strain YPT6 (second series), active compounds read low",0.17 (active)
same,normalized growth,"S. cerevisiae deletion strains, locus YLR262C, strain YPT6, active compounds read low",0.248 (active)
same,normalized growth,"S. cerevisiae deletion strains, locus YLR268W, strain sec22, active compounds read low",0.723 (active)
same,normalized growth,"S. cerevisiae deletion strains, locus YLR320W, strain mms22, active compounds read low",0.0946 (active)
same,normalized growth,"S. cerevisiae deletion strains, locus YLR330W, strain CHS5, active compounds read low",0.59 (active)
same,normalized growth,"S. cerevisiae deletion strains, locus YLR342W, strain FKS1 (second series), active compounds read low",0.569 (active)
same,normalized growth,"S. cerevisiae deletion strains, locus YLR342W, strain FKS1, active compounds read low",0.193 (active)
same,normalized growth,"S. cerevisiae deletion strains, locus YLR357W, strain rsc2, active compounds read low",0.46 (active)
same,normalized growth,"S. cerevisiae deletion strains, locus YLR370C, strain arc18, active compounds read low",0.447 (active)
same,normalized growth,"S. cerevisiae deletion strains, locus YLR371W, strain rom2, active compounds read low",0.714 (active)
same,normalized growth,"S. cerevisiae deletion strains, locus YLR384C, strain iki3, active compounds read low",0.462 (active)
same,normalized growth,"S. cerevisiae deletion strains, locus YLR418C, strain cdc73, active compounds read low",0.301 (active)
same,normalized growth,"S. cerevisiae deletion strains, locus YML016C, strain PPZ1, active compounds read low",0.896 (active)
same,normalized growth,"S. cerevisiae deletion strains, locus YML032C, strain rad52, active compounds read low",0.814 (active)
same,normalized growth,"S. cerevisiae deletion strains, locus YML120C, strain ndi1, active compounds read low",0.0894 (active)
same,normalized growth,"S. cerevisiae deletion strains, locus YML124C, strain tub3, active compounds read low",0.913 (active)
same,normalized growth,"S. cerevisiae deletion strains, locus YMR058W, strain fet3, active compounds read low",0.0951 (active)
same,normalized growth,"S. cerevisiae deletion strains, locus YMR078C, strain ctf18, active compounds read low",0.676 (active)
same,normalized growth,"S. cerevisiae deletion strains, locus YMR125W, strain sto1, active compounds read low",0.101 (active)
same,normalized growth,"S. cerevisiae deletion strains, locus YMR129W, active compounds read low",0.222 (active)
same,normalized growth,"S. cerevisiae deletion strains, locus YMR205C, strain PFK2, active compounds read low",0.124 (active)
same,normalized growth,"S. cerevisiae deletion strains, locus YMR223W, strain ubp8, active compounds read low",0.852 (active)
same,normalized growth,"S. cerevisiae deletion strains, locus YMR231W, strain pep5, active compounds read low",0.512 (active)
same,normalized growth,"S. cerevisiae deletion strains, locus YMR263W, strain SAP30, active compounds read low",0.798 (active)
same,normalized growth,"S. cerevisiae deletion strains, locus YMR307W, strain GAS1, active compounds read low",0.401 (active)
same,normalized growth,"S. cerevisiae deletion strains, locus YNL067W, strain RPL9B, active compounds read low",0.719 (active)
same,normalized growth,"S. cerevisiae deletion strains, locus YNL071W, strain lat1, active compounds read low",0.0619 (active)
same,normalized growth,"S. cerevisiae deletion strains, locus YNL128W, strain TEP1, active compounds read low",0.734 (active)
same,normalized growth,"S. cerevisiae deletion strains, locus YNL153C, strain GIM3, active compounds read low",0.492 (active)
same,normalized growth,"S. cerevisiae deletion strains, locus YNL183C, strain NPR1, active compounds read low",0.901
same,normalized growth,"S. cerevisiae deletion strains, locus YNL209W, strain ssb2, active compounds read low",0.593 (active)
same,normalized growth,"S. cerevisiae deletion strains, locus YNL233W, strain BNI4, active compounds read low",0.621 (active)
same,normalized growth,"S. cerevisiae deletion strains, locus YNL248C, strain rpa49, active compounds read low",0.0935 (active)
same,normalized growth,"S. cerevisiae deletion strains, locus YNL250W, strain rad50, active compounds read low",0.924
same,normalized growth,"S. cerevisiae deletion strains, locus YNL271C, strain bni1, active compounds read low",0.878 (active)
same,normalized growth,"S. cerevisiae deletion strains, locus YNL298W, strain CLA4, active compounds read low",0.824 (active)
same,normalized growth,"S. cerevisiae deletion strains, locus YNL307C, strain MCK1, active compounds read low",0.162 (active)
same,normalized growth,"S. cerevisiae deletion strains, locus YNL322C, strain KRE1 (second series), active compounds read low",0.231 (active)
same,normalized growth,"S. cerevisiae deletion strains, locus YNL322C, strain KRE1, active compounds read low",0.77 (active)
same,normalized growth,"S. cerevisiae deletion strains, locus YNR049C, strain mso1, active compounds read low",0.454 (active)
same,normalized growth,"S. cerevisiae deletion strains, locus YNR052C, strain pop2, active compounds read low",0.866 (active)
same,normalized growth,"S. cerevisiae deletion strains, locus YOL006C, strain TOP1, active compounds read low",0.347 (active)
same,normalized growth,"S. cerevisiae deletion strains, locus YOL012C, strain htz1",0.327
same,normalized growth,"S. cerevisiae deletion strains, locus YOL147C, strain pex11, active compounds read low",0.706 (active)
same,normalized growth,"S. cerevisiae deletion strains, locus YOR001W, strain rrp6, active compounds read low",0.189 (active)
same,normalized growth,"S. cerevisiae deletion strains, locus YOR061W, strain CKA2, active compounds read low",0.877 (active)
same,normalized growth,"S. cerevisiae deletion strains, locus YOR069W, strain VPS5, active compounds read low",0.827 (active)
same,normalized growth,"S. cerevisiae deletion strains, locus YOR070C, strain gyp1, active compounds read low",0.26 (active)
same,normalized growth,"S. cerevisiae deletion strains, locus YOR080W, strain dia2, active compounds read low",0.514 (active)
same,normalized growth,"S. cerevisiae deletion strains, locus YOR083W, strain WHI5, active compounds read low",0.312 (active)
same,normalized growth,"S. cerevisiae deletion strains, locus YOR106W, strain vam3, active compounds read low",0.241 (active)
same,normalized growth,"S. cerevisiae deletion strains, locus YOR136W, strain idh2, active compounds read low",0.914 (active)
same,normalized growth,"S. cerevisiae deletion strains, locus YOR144C, strain elg1, active compounds read low",0.88 (active)
same,normalized growth,"S. cerevisiae deletion strains, locus YOR184W, strain ser1, active compounds read low",0.459 (active)
same,normalized growth,"S. cerevisiae deletion strains, locus YOR231W, strain MKK1, active compounds read low",0.948
same,normalized growth,"S. cerevisiae deletion strains, locus YOR265W, strain rbl2, active compounds read low",0.295 (active)
same,normalized growth,"S. cerevisiae deletion strains, locus YOR270C, strain vph1, active compounds read low",0.143 (active)
same,normalized growth,"S. cerevisiae deletion strains, locus YOR290C, strain snf2, active compounds read low",0.14 (active)
same,normalized growth,"S. cerevisiae deletion strains, locus YOR316C, strain cot1, active compounds read low",0.917 (active)
same,normalized growth,"S. cerevisiae deletion strains, locus YPL051W, strain arl3, active compounds read low",0.213 (active)
same,normalized growth,"S. cerevisiae deletion strains, locus YPL055C, strain LGE1, active compounds read low",0.558 (active)
same,normalized growth,"S. cerevisiae deletion strains, locus YPL078C, strain atp4, active compounds read low",0.209 (active)
same,normalized growth,"S. cerevisiae deletion strains, locus YPL106C, strain sse1, active compounds read low",0.503 (active)
same,normalized growth,"S. cerevisiae deletion strains, locus YPL240C, strain hsp82, active compounds read low",0.149 (active)
same,normalized growth,"S. cerevisiae deletion strains, locus YPL241C, strain CIN2, active compounds read low",0.763 (active)
same,normalized growth,"S. cerevisiae deletion strains, locus YPL256C, strain CLN2, active compounds read low",0.978
same,normalized growth,"S. cerevisiae deletion strains, locus YPR119W, strain clb2, active compounds read low",0.905 (active)
same,normalized growth,"S. cerevisiae deletion strains, locus YPR141C, strain kar3, active compounds read low",0.907 (active)
same,normalized growth,"S. cerevisiae deletion strains, locus YPR163C, strain tif3, active compounds read low",0.369 (active)
same,normalized growth,"S. cerevisiae deletion strains, locus YPR167C, strain met16, active compounds read low",0.898 (active)
same,normalized growth,"S. cerevisiae deletion strains, strain wtn01, active compounds read low",0.78 (active)
same,normalized growth,"S. cerevisiae strains, strain wild type, active compounds read low",0.518 (active)
